# Compound activity: PubChem BioAssay, National Center for Advancing Translational Sciences (NCATS)
# Rows were chosen to be rich in hits. Some 2.4% of all compounds tested hit in one or more screens of this group.
# D2 ag-1: HTS Assay for Allosteric Agonists of the Human D2 Dopamine Receptor: Primary Screen for Agonists. activation, % at 2 µM. AID 485358, 2010. HEK293 T-REx D2 cells, calcium flux agonist mode. D(2) dopamine receptor (Homo sapiens), P14416. 340,000 tested, 0.53% active;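 active means activation over 3 SD above normal in the single-dose calcium agonist read, cut at about 30% in these data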
# Target sequence (P14416 whole entry, looked up): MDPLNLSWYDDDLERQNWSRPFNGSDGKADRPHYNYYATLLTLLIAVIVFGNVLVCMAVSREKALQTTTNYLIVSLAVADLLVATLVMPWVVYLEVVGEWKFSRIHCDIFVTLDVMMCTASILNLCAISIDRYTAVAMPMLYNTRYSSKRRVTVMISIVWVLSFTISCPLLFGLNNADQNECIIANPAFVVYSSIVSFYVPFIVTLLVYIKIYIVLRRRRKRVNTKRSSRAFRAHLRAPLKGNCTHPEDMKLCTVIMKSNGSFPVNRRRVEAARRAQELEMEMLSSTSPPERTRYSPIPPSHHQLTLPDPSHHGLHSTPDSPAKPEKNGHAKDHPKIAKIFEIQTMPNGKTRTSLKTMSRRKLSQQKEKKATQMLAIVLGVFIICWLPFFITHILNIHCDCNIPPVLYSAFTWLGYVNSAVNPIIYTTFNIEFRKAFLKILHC
#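 Tetracycline-induced HEK293 T-REx cells with force-coupled D2 receptor, plated overnight at 30 C, loaded with no-wash calcium dye. After a 10 s baseline, compound was pin-added and calcium flux read kinetically for 180 s; calcium rises flagged agonists.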
# D2 ag-2: Beta-Arrestin HTS for Positive Allosteric Modulators of the Human D2 Dopamine Receptor: Agonists; D(2) dopamine receptor (Homo sapiens), P14416; 360,000 tested, 0.084% active; activation, % (no concentration beside the values); AID 624465, 2012; DiscoveRx PathHunter D2 beta-arrestin, luminescence, 90 min; 100% = 57 uM dopamine signal; in the data active means activation above about 40%; inconclusive means between about 15% and that limit
#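 DiscoveRx PathHunter D2 beta-arrestin cells (2,100/well) attached overnight, then compound-stimulated 90 min at 37 C in HBSS/10 mM HEPES/0.1% Tween-20 buffer; beta-galactosidase complementation read by luminescence after 1 h at ambient temperature. Dopamine 57 uM final (EC100) as control.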
# D2 antagonist: HTS Assay for Allosteric Antagonists of the Human D2 Dopamine Receptor: Primary Screen for Antagonists; D(2) dopamine receptor (Homo sapiens), P14416; HEK293 TREx D2 cells, calcium flux, dopamine EC80; inhibition, % at 10 µM; 340,000 tested, 2% active; AID 485344, 2010; in the data active means inhibition above about 30%; inactive means below that, where a call was filed
#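 Read-out: kinetic calcium fluorescence (1 cycle/s) in inducible HEK293 T-REx D2 cells after an EC80 dopamine addition that followed 180 s compound preincubation. Loss of the dopamine response indicates antagonism.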
# D2 PAM-1: Beta-Arrestin HTS for Positive Allosteric Modulators of the Human D2 Dopamine Receptor: Potentiators; D(2) dopamine receptor (Homo sapiens), P14416; DiscoveRx D2 beta-arrestin cells, luminescence, 90 min; 100% = 57 uM dopamine signal; potentiation, % (no concentration beside the values); 360,000 tested, 0.23% active; in the data active means potentiation above about 50%; inconclusive means mostly about 30% to 49%
#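 PathHunter beta-arrestin assay in DiscoveRx D2 cells. Compounds were added with an EC20 of dopamine (50 nM final) for 90 min at 37 deg C. Luminescence was read 1 h after detection reagent, with 57 uM dopamine as the EC100 control.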
# D2 PAM-2: HTS Assay for Positive Allosteric Modulators of the Human D2 Dopamine Receptor: Primary Screen for Potentiators. HEK293 T-REx D2, calcium flux, EC20 dopamine potentiation. potentiation, % at 10 µM. 340,000 tested, 0.34% active;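 active means potentiation over 3 SD above the plate norm, cut at about 30% in these data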
#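 Potentiation of an EC20 dopamine calcium response is measured in a force-coupled, tetracycline-inducible Hek293 Trex D2 line. Compound-only kinetic reads over 180 s flag agonists before dopamine addition.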
# D3 ag: qHTS of D3 Dopamine Receptor Agonist: D3 Dopamine Receptor B-arrestin Agonist Confirmatory Assay; shares compounds with D2 ag-1; DiscoveRx D3 beta-arrestin cells, luminescence, 90 min; Potency, µM (series often up to 76.9 µM), hits mostly activators; 2,300 tested, 4% active; further: nearly all actives have a fitted effect of over 70% in size
# D2 ag-3: qHTS of D3 Dopamine Receptor Agonist: D2 Dopamine Receptor B-arrestin Agonist Counterscreen; shares compounds with D2 ag-1; DiscoveRx PathHunter D2 beta-arrestin, luminescence, 90 min; response scale: percent relative to full dopamine signal; Potency, µM (series often up to 76.9 µM), actives largely listed as activators; 2,300 tested, 5.9% active; further: nearly all actives have a fitted effect of over 70% in size
# Hits are given with their value; 0 = inactive; ? = inconclusive; - = not tested or not shown; ! = a repeat was not active. Unless noted, the call rests on the fitted dose curve; in most records, active means well fitted activation curve with a large enough effect; inconclusive means small, poorly fitted or top-dose-only effect; inactive means flat fitted curve, though single readings scatter.
SMILES,D2 ag-1,D2 ag-2,D2 antagonist,D2 PAM-1,D2 PAM-2,D3 ag,D2 ag-3
OC(COCc1ccc(Cl)cc1)CN1CC=C(c2ccccc2)CC1 (stereo not drawn),0,83,85,71!,0,50µM,45µM
Cc1cccc(-n2c(/C=C\c3cccc(Br)c3)nc3ccccc3c2=O)c1,0,-,-,-,0,-,-
CCN(CC)c1ccc(/C=C2\C(=O)NC(=S)N(C)C2=O)o1,33,0,0,0,0,0,0
Cc1ccc(-c2nn3c(=O)cc(CN4CCN(C(=O)COc5ccc(C)c(C)c5)CC4)nc3s2)cc1,0,-,-,-,0,-,-
COc1ccc(NC(=O)CCc2nc(C3=CCN(Cc4cccc(Cl)c4)CC3)no2)cc1OC,0,-,-,-,0,-,-
COC(=O)C1=C(c2ccc(F)cc2OCc2ccccc2)C[C@@H]2CC[C@H]1N2C(=O)NCc1ccccc1Cl,0,0,0,0,0,0,0
Cc1[nH]c2ccccc2c1CN1CCCCC1,-,0,-,0,-,-,-
CCOc1ccc2nc(NC(=O)c3cccn(Cc4ccccc4Cl)c3=O)sc2c1,0,-,-,-,0,-,-
COc1cccc(-c2nn3c(=O)cc(CN4CCN(C(=O)COc5ccccc5C)CC4)nc3s2)c1,-,-,-,-,0,-,-
CC(=O)NCCc1c[nH]c2ccccc12,0,0,0,0,0,-,-
CC(C)CC(C)N (stereo not drawn),0,0,0,0,0,0,0
COC(=O)C1=C(c2ccccc2OCc2ccccc2)C[C@@H]2CC[C@H]1N2C(=O)NCc1cccc(F)c1,0,0,0,0,0,-,-
O=C(CN1C(=O)CN=C(c2ccccc2)c2ccccc21)Nc1cccc(C(F)(F)F)c1,0,-,-,-,-,-,-
CSc1ccc(/C=C/c2nc3ccccc3c(=O)n2-c2cccc(Cl)c2C)cc1,0,-,-,-,0,-,-
COc1ccc(N2C(=O)NC(=O)/C(=C/c3ccc(N4CCOCC4)cc3)C2=O)cc1,0,-,0,-,0,-,-
O=c1[nH]c2ccccc2c(=O)n1-c1ccc(Cl)c(Cl)c1,0,-,-,-,0,-,-
CC(C)C[C@H]1C(=O)N2CCCC2[C@]2(O)O[C@](NC(=O)[C@@H]3C=C4c5cccc6[nH]cc(c56)CC4N(C)C3)(C(C)C)C(=O)N12 (stereo partly drawn),73,122,78,54,0,?,0.28µM
C=CCN1CCc2cccc3c2[C@H]1Cc1ccc(O)c(O)c1-3,87.6,219.0,88.8,113.5,0,0.02µM,0.0447µM
COc1ccc(CNCCc2c[nH]c3ccccc23)c(OC)c1C,0,0,33,0,0,0,0
Cc1ccc2c(c1)C(Cc1nc3ccccc3c(=O)n1-c1ccc(Br)cc1)C(=O)N2 (stereo not drawn),-,-,-,-,0,-,-
O=[N+]([O-])c1cccc(CCl)c1,0,0,0,0,0,-,-
CCCN1CC[C@@H]2c3cc(O)ccc3CC[C@@H]21,65.6,0,73.0,0,0,?,?
CC1=C[C@@H]2c3cccc4[nH]cc(c34)C[C@H]2N(C)C1,-,77.0,-,92.0,0,0.0891µM,2.82µM
CC(C)C[C@H]1C(=O)N2CCC[C@H]2[C@]2(O)O[C@](NC(=O)[C@@H]3C=C4c5cccc6[nH]c(Br)c(c56)CC4N(C)C3)(C(C)C)C(=O)N12 (stereo partly drawn),80,55,94,?,0,?,0.28µM
CCCSc1nc2ccccc2c(=O)n1-c1ccccc1OC,0,-,-,-,0,-,-
SMILES,D2 ag-1,D2 ag-2,D2 antagonist,D2 PAM-1,D2 PAM-2,D3 ag,D2 ag-3
COc1ccc(NC(=O)CN2CC=C(c3ccccc3)CC2)cc1S(=O)(=O)N1CCOCC1,54.4,0,0,0,0,?,0
CCn1c(CN2CCN(C)CC2)nc2ccccc21,0,-,-,-,-,-,-
CCOC(=O)c1ccc(N2C(=O)CC(N3CC=C(c4ccc(F)cc4)CC3)C2=O)cc1 (stereo not drawn),0,0,0,0,0,-,-
NCCc1c[nH]c2ccccc12,0,0,0,0,0,-,-
COC(=O)C(O)(c1ccc(NC(=S)NC(=O)c2ccc(Cl)cc2Cl)c(C)c1)C(F)(F)F (stereo not drawn),0,0,0,0,0,-,-
O=c1c2ccccc2nc(/C=C/c2cccc3ccccc23)n1-c1ccccc1Cl,-,-,-,-,0,-,-
COC(=O)C1=C(c2ccccc2OCc2ccccc2)C[C@@H]2CC[C@H]1N2C(=O)NCc1ccc(OC)c(OC)c1,0,0,0,0,0,0,0
O=C1NC(=S)N(c2ccc(Br)cc2)C(=O)/C1=C/N1CCN(C(=O)c2ccco2)CC1,0,0,0,0,0,0,0
CCOC(=O)C(O)(c1ccc(NC(=S)NC(=O)c2ccc(Cl)cc2Cl)c(C)c1)C(F)(F)F (stereo not drawn),0,0,0,0,0,0,0
Cc1[nH]c2c(Cl)cccc2c1CCN,0,0,41,0,0,0,0
Cc1ccc(Cn2cccc(C(=O)Nc3cc([N+](=O)[O-])ccc3C)c2=O)cc1,0,-,-,-,0,-,-
OC(CN1CC=C(c2ccccc2)CC1)c1ccccc1 (stereo not drawn),77,0,75,0,0,?,?
Cc1oc(-c2ccc(Cl)cc2)nc1CN1C(=O)CN=C(c2ccccc2)c2cc(Cl)ccc21,0,-,-,-,0,-,-
CCCCc1ccc2[nH]cc(CCN)c2c1,44,0,0,0,0,0,?
CCN(CC)CCCC(C)N=C(c1ccccc1)c1c(O)n(C)c(=O)n(C)c1=O (stereo not drawn),38,0,69,0,0,0,0
COc1c2c(cc3c1OCO3)CCN(C)C2,68,0,75,0,0,?,?
OC(CNCCc1c[nH]c2ccccc12)c1ccccc1 (stereo not drawn),0,0,54,0,0,0,0
COc1cc2c(cc1OC)-c1c3c(cc4c1[C@@H](C2)N(C)CC4)OCO3,0,0,0,0,0,-,-
C1=C(c2ccccc2)CCNC1,40,0,43,0,0,0,0
